Most compounds without a hit are left out; they make up all but 3% or so of the library.
Mtb FBA inh – Mtb FBA enzyme inhibitors, primary screen, biochemical, fluorescence, strain H37Rv. Fructose-bisphosphate aldolase (Mycobacterium tuberculosis (strain ATCC 25618 / H37Rv)), …. AID 588726, 2011. inhibition, % at 1 µM. purified M. tuberculosis FBA, fluorescence read-out. actives 2.3% (n = 360,000);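 also: 0% = vehicle and 100% = reference inhibitor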
Target sequence (P9WQA3 whole entry, looked up): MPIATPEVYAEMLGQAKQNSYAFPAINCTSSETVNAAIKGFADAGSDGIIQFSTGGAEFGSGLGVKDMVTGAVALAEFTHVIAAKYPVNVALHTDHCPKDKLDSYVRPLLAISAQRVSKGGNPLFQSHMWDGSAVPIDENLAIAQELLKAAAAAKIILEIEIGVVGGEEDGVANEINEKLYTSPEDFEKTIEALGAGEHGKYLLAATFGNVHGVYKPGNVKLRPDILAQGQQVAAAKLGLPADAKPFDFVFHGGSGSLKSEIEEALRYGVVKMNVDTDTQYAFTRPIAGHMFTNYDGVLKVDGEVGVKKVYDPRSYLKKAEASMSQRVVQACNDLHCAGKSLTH
GDH-TPI counter-1 – GDH-TPI coupling enzyme inhibitors, primary screen, artefact control for M. tuberculosis FBA inhibitor project, biochemical, absorbance, full deck | GDH-TPI coupled enzyme counterscreen, NADH absorbance | inhibition, % at 4.8 µM | actives 1.2% (n = 360,000); in the data active = inhibition above about 30%;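 also: 0% = DMSO wells and 100% = wells lacking the enzyme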
Rv3671c protease – Rv3671c serine protease inhibitors, primary screen, biochemical, fluorescence polarization, M. tuberculosis H37Rv | inhibition, % at 5.96 µM | actives 0.048% (n = 320,000) | AID 2606, 2010; in the data active = inhibition above about 38%;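 also: extracellular domain of Rv3671c used as enzyme; 0% = enzyme with DMSO and 100% = no enzyme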
FadD28 FP inh – inhibitors of FadD28 bisubstrate probe binding, primary screen, biochemical, fluorescence polarization, single point | Mycobacterium tuberculosis FadD28 fatty-acid-AMP ligase | inhibition, % at 12.5 µM | actives 0.22% (n = 360,000) | AID 588549, 2011; in the data active = inhibition above about 8.5%, passing the limit was not always enough
Mtb BioA inh – M. tuberculosis BioA enzyme inhibitors, primary screen, biochemical, plate reader, single point, HTS; 7,8-diaminopelargonic acid synthase BioA (Mycobacterium tuberculosis); purified M. tuberculosis BioA enzyme; inhibition, % at 9.99 µM; actives 0.096% (n = 360,000); AID 602481, 2012; in the data active = inhibition above about 40%
Mtb FBA confirm – M. tuberculosis aldolase blockers, biochemical, fluorescence, strain H37Rv, confirmation; AID 651616, 2012; inhibition, % at 1 µM; actives 78% (n = 5,600); purified M. tuberculosis FBA, fluorescence read-out; shares compounds with Mtb FBA inh;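 also: 0% = vehicle wells and 100% = reference inhibitor wells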
GDH-TPI counter-2 – GDH-TPI coupling enzyme inhibitors, artefact control for M. tuberculosis FBA inhibitor project, biochemical, fluorescence, high throughput. shares compounds with Mtb FBA inh. GDH-TPI coupled enzyme counterscreen. inhibition, % at 1 µM. actives 81% (n = 5,600). AID 652141, 2013; in the data active = inhibition above about 10%
* marks the source's active call; other numbers are inactive results; ? = inconclusive; / = not tested or not shown; + = active, no number. Rule as the data show it, unless noted: active = inhibition above about 27%; inactive = the rest.

SMILES | Mtb FBA inh | GDH-TPI counter-1 | Rv3671c protease | FadD28 FP inh | Mtb BioA inh | Mtb FBA confirm | GDH-TPI counter-2
Cc1ccc(C(=O)NCC(c2ccc(F)cc2)N2CCOCC2)cc1 (stereo unspecified) | -2 | -14 | -22 | -3 | / | / | /
O=C(O)CCN1C(=O)/C(=C/c2ccc(-c3nc4ccccc4s3)o2)SC1=S | -3 | 5 | -1 | ? | -1 | / | /
COCCN(C(=O)COC(=O)c1ccccc1NCc1ccco1)c1c(N)n(Cc2ccccc2)c(=O)[nH]c1=O | 81* | 11 | 1 | -2 | 0 | 151* | 118*
Nc1ccccc1C(=O)NCc1ccco1 | 52* | 1 | / | -1 | -2 | 83* | 59*
C[C@@H]1CN([C@H](C)CO)C(=O)c2ccccc2-c2ccccc2CO[C@H]1CN(C)S(=O)(=O)c1cccs1 | / | / | / | / | 0 | / | /
Cc1cccc(-c2cc(NCCc3cccnc3)n3nccc3n2)c1 | 32* | 4 | / | -1 | 1 | 46* | 35*
CCc1cc(=O)oc2cc(C)cc(OCC(=O)NCC3CCC(C(=O)O)CC3)c12 (stereo unspecified) | 19 | 0 | 3 | -3 | 0 | / | /
CCCCOc1ccc(C(=O)N2CCN(c3ccc(N4CCOCC4)nn3)CC2)cc1 | 30* | 5 | 2 | -1 | 1 | 7 | -6
CCN(C(=O)COC(=O)c1ccc(Cl)cc1N)C1CCCCC1 | 31* | 17 | -3 | -2 | / | 93* | 87*
Cc1cnc(NC(=O)Nc2ccccc2)c(C)n1 | 59* | 9 | 2 | 1 | -2 | -5 | -3
COc1ccc(-c2cc(C(F)F)n3ncc(C(=O)NCC4CCCO4)c3n2)cc1 (stereo unspecified) | 29* | 26 | -2 | -2 | -1 | 96* | 76*
COc1ccc(C#Cc2ccc3c(c2)[C@H]2[C@H](CCN2S(=O)(=O)c2ccc(OC)cc2)[C@@H](CO)N3C)cc1 | / | / | / | / | -2 | / | /
CCC(Oc1ccccc1)C(=O)Nc1ccc(-c2nnc(-c3ccco3)o2)cc1 (stereo unspecified) | 43* | 15 | -24 | -8 | 4 | -3 | -4
COc1ccccc1-c1nnc(Nc2nc3c(OC)cccc3s2)o1 | 33* | 43* | 3 | -1 | -2 | 40* | 41*
COC(=O)Cc1c[nH]c2cccc(OCC(O)CN(Cc3ccccc3)C(C)C)c12 (stereo unspecified) | 29* | -3 | -6 | -5 | 0 | 25 | 25*
C[C@@H]1CN([C@@H](C)CO)C(=O)c2cccc(NS(=O)(=O)c3cn(C)cn3)c2O[C@@H]1CN(C)CC1CC1 | / | / | / | / | 0 | / | /
COC(=O)c1ccc2c(=O)sc(N3CCC(C(N)=O)CC3)nc2c1 | 40* | -2 | 8 | -7 | 1 | 72* | 61*
Cc1cc(OCC(=O)N2CCC(C(N)=O)CC2)c2c(C)cc(=O)oc2c1 | 33* | 9 | -6 | -2 | -1 | 17 | 15*
C[C@@H]1CN([C@H](C)CO)C(=O)c2cc(/C=C/c3ccccc3)cnc2O[C@@H]1CN(C)C(=O)Cc1cccnc1 | / | / | / | / | -2 | / | /
C[C@@H](NC(=O)[C@@H]1[C@@H](CO)[C@@H]2Cn3c(cccc3=O)[C@@H]2N1CC1CC1)c1ccccc1 | / | / | / | / | 0 | / | /
COc1ccc(-c2nc3ccccc3nc2-c2ccc(OC)c(OC)c2)cc1OC | -4 | -8 | -5 | -3 | 14 | / | /
COc1ccc(-c2nc3ccc(C)cn3c2Cc2ccsc2)cc1OC | 52* | / | / | -10 | 21 | 116* | 73*
Cc1cccc(OCC(=O)NCc2ccncc2)c1C | 1 | 3 | 8 | -1 | 0 | / | /
CC(=O)Nc1cccc(Oc2ncnc3scc(-c4ccccc4)c23)c1 | -1 | -6 | -12 | -8 | 2 | / | /
Cc1ccc2nc(-c3ccccc3)cc(C(=O)NCC3CCCO3)c2c1 (stereo unspecified) | 41* | 7 | -9 | -2 | 0 | 81* | 86*
Cc1ccc(C(=O)N2CCCN(c3nc4cc5c(cc4cc3C#N)OCO5)CC2)cc1 | 45* | 10 | -4 | 1 | / | 145* | 88*
